Here are results for 17 compounds from PubChem BioAssay (NCATS).

Inconclusive results are not listed. A number with no mark means an inactive call. Calls of active or inactive are those of the source. Calls come from the whole dose curve; as a rule, active = well fitted inhibition curve with a large enough effect; inconclusive = small, poorly fitted or top-dose-only effect; inactive = flat fitted curve, though single readings scatter.

Experiment [1] relates to CRL-7250. The experiment can be described thus: Cytotoxic Profiling of Annotated Libraries Using Quantitative High-Throughput Screening (AID 1296008). For max response: % is set by controls: 0 for no effect and ±100 for the full control effect. Note: potency is the fitted concentration of half-maximal effect. As to conditions: Five cell lines viability, CellTiter-Glo ATP luminescence, 48-72 h; max response: hits give low values. In short, it runs like this: (§1)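 Compounds were pin-transferred onto cells and incubated 48 or 72 hr at 37 degree Celsius, 95% humidity. CellTiter-Glo was added, plates sat 10 min at room temperature, then ATP-coupled luminescence was imaged as the viability read-out.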
On the technique in general: In ATP-based viability assays light output follows the ATP content of the culture.

The test system of experiment [2] is HEK293. Described as above. As to conditions: Five cell lines viability, CellTiter-Glo ATP luminescence, 48-72 h; max response: hits give low values. A digest of the protocol: as §1
The subject of experiment [3] is HaCat. The description is as above. The conditions noted are these: Five cell lines viability, CellTiter-Glo ATP luminescence, 48-72 h; max response: hits give low values. A digest of the protocol:
as §1

For experiment [4], the system named is KB-3-1. Described as above. The conditions noted are these: Five cell lines viability, CellTiter-Glo ATP luminescence, 48-72 h; max response: hits give low values. A digest of the protocol: as §1
Experiment [5] deals with NIH3T3. The experiment is described as above. As to conditions: Five cell lines viability, CellTiter-Glo ATP luminescence, 48-72 h; max response: hits give low values. A digest of the protocol: as §1
Experiment [6] concerns HACAT. The experiment is described as follows: qHTS assay to identify novel small-molecules to repurpose for Merkel cell carcinoma treatment (AID 1296009). The conditions noted are these: MCC and control cell lines, CellTiter-Glo viability, 72 h; at 44.8 µM (top of the series) unless noted. A digest of the protocol: (§2)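 Luminescence from CellTiter-Glo, read 10 min after addition at room temperature, reported viability following a 72 hr, 37 degree celsius treatment with NPC or MIPE compounds in titration; values normalized to plate controls.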

The subject of experiment [7] is NIH3T3. The experiment is described as above. The conditions noted are these: MCC and control cell lines, CellTiter-Glo viability, 72 h; at 44.8 µM (top of the series) unless noted. In short, it runs like this:
as §2
Note: nearly all actives have a fitted effect of over 60% in size.

With `O=C(O)CC1CCC(c2ccc(-c3ccc(Nc4ccc(C(F)(F)F)nc4)cn3)cc2)CC1` (stereo not drawn), the max response in experiment [1] was 3.84%; in experiment [2], -8.47%; in experiment [4], -6.84%; in experiment [5] it was 2.56%. In addition, the compound was called inactive in experiment [3] and in experiment [6].
As for `O=C(CCCCC1CCCCC1)N1CCC(c2cnc[nH]2)CC1`, the results for the max response in experiment [1] and in experiment [4] were -15.2% and -20.1%, respectively. Also, the Potency in experiment [2] was 5.8 µM (active). Moreover, the compound was classed as inactive in experiment [3], in experiment [5], in experiment [6] and in experiment [7].
As for `COc1ccc(CCc2nc3cc(-c4c(C)noc4C)ccc3n2C[C@H](C)N2CCOCC2)cc1Cl`, the max response was -8.27% in experiment [1] and -12.6% in experiment [4]. Moreover, the Potency in experiment [2] is 18.4 µM (active). The compound was called inactive in experiment [3], in experiment [5], in experiment [6] and in experiment [7].
Turning to `C[C@@H]1CC[C@]2(C(=O)O)CC[C@]3(C)C(=CCC4[C@@]5(C)C[C@@H](O)[C@H](O)[C@@](C)(CO)C5CC[C@]43C)C2[C@H]1C` (stereo partly drawn), the max response in experiment [1] is -10.8%; in experiment [2] it was 4.76%; in experiment [4], 3.75%. The compound was called inactive in experiment [3] and in experiment [5]. For the same compound, the outcome in experiment [6] and in experiment [7] was “inactive [at 17.4 µM]” each time.
`O=C(/C=C/c1ccc(O)c(O)c1)OC[C@H]1O[C@@H](OC2CCCCC2O)[C@H](O)[C@@H](O)[C@@H]1O` (stereo partly drawn): the call in experiment [1], in experiment [3] and in experiment [5] was inactive. Also, the max response was -0.405% in experiment [2] and 1.68% in experiment [4]. Besides, the outcome in experiment [6] and in experiment [7] was “inactive [at 17.4 µM]” in each case.
As for `CCC(C)C(N)C(=O)NCCN1CCOCC1` (stereo not drawn), the results for the max response in experiment [1], in experiment [2] and in experiment [4] were -0.617%, 2.51% and 0.0309%, respectively. Further, the outcome in experiment [3], in experiment [5], in experiment [6] and in experiment [7] was inactive.
Regarding `CC[C@@H]1[C@H]2CCCCN3C(=O)C[C@H]([C@@H]4[C@H]1OC(=O)[C@H]4C)[C@@H]23`, the max response in experiment [1] was -4.41%; in experiment [2], -4.7%; in experiment [4], -6.87%. In addition, the result in experiment [3], in experiment [5], in experiment [6] and in experiment [7] was inactive.
For `COc1cc(O)cc(O[C@@H]2O[C@H](CO)[C@@H](O[C@@H]3OC[C@](O)(CO)[C@H]3O)[C@H](O)[C@H]2O)c1OC`, the max response in experiment [1] was 2.5%; in experiment [2], -4.25%; in experiment [5], 2.33%. For the same compound, the compound was called inactive in experiment [3] and in experiment [4]. Also, the outcome in experiment [6] is “inactive [at 17.4 µM]”.
Take `COc1ccccc1CN[C@H]1CCCN[C@H]1c1ccccc1`: the compound was called inactive in experiment [1], in experiment [3], in experiment [5], in experiment [6] and in experiment [7]. For the same compound, the max response in experiment [2] is -1.91%; in experiment [4], 1.76%.
Take `COC(=O)C1=CO[C@@H](O[C@@H]2O[C@H](CO)[C@@H](O)[C@H](O)[C@H]2O)[C@@H]2C(C)CC(=O)[C@]12O` (stereo partly drawn): the max response in experiment [1] is 4.9%; in experiment [2], -0.581%; in experiment [4], 1.82%. In addition, the result in experiment [3] and in experiment [5] was inactive. Moreover, the outcome in experiment [6] and in experiment [7] was “inactive [at 17.4 µM]” in each case.
With `CC(C)(Oc1ccc(-c2nc3cc(Cl)ccc3s2)cc1)C(=O)O`, the compound was called inactive in experiment [1], in experiment [3], in experiment [5], in experiment [6] and in experiment [7]. Also, the max response is -8.75% in experiment [2] and 5.1% in experiment [4].
For `COc1cc(C2Oc3c(OC)cc(/C=C/C(=O)OC4CC(O)(C(=O)O)CC(O)C4O)cc3C2CO)ccc1O` (stereo not drawn), the max response is -7.61% in experiment [1], 1.22% in experiment [2] and 9.01% in experiment [4]. Also, the compound was called inactive in experiment [3] and in experiment [5]. For the same compound, the outcome in experiment [6] and in experiment [7] was “inactive [at 17.4 µM]” each time.
In the case of `O=C(OCC(O)CO[C@@H]1O[C@H](C(=O)O)[C@@H](O)[C@H](O)[C@H]1O)c1ccccc1` (stereo partly drawn), the max response in experiment [1] was 4.18%; in experiment [2], -2.05%; in experiment [4], 0.261%; in experiment [5], 0.296%. Further, the compound was called inactive in experiment [3] and in experiment [6].
For `CC1(C)CC[C@]2(C(=O)O[C@@H]3O[C@H](CO)[C@@H](O)[C@H](O)[C@H]3O)[C@H](O)C[C@]3(C)C(=CCC4[C@@]5(C)CC[C@H](O[C@@H]6OC[C@@H](O)[C@H](O)[C@H]6O)[C@@](C)(C(=O)O)C5CC[C@]43C)[C@@H]2C1` (stereo partly drawn), the max response in experiment [1] was -8.24%; in experiment [2] it was -10.4%; in experiment [4], -4.94%; in experiment [5], 4.43%. In addition, the compound was called inactive in experiment [3]. The outcome in experiment [6] was “inactive [at 17.4 µM]”.
With `O=C(OC(C(F)(F)F)C(F)(F)F)N1CCN(Cc2cccc(Oc3ccccc3)c2)CC1`, the compound was classed as inactive in experiment [1], in experiment [3] and in experiment [6]. Besides, the max response in experiment [2] is -26.5%; in experiment [4], -5.42%; in experiment [5], 4.82%.
As for `C=C1CCC(OC(C)=O)C2(C)CC3OC(=O)C(C)=C3CC12` (stereo not drawn), the max response was -0.951% in experiment [1], -10.1% in experiment [2], 3.31% in experiment [4] and -1.87% in experiment [5]. Besides, the outcome in experiment [3] and in experiment [6] was inactive.
Regarding `CC(=O)OC1C(O)C(C)(O)C(/C=C/C(=O)O)C2(C)CCCC(C)(C)C12` (stereo not drawn), the results for the max response in experiment [1], in experiment [2] and in experiment [4] were 4.11%, 0.298% and 6.25%, respectively. Besides, the result in experiment [3], in experiment [5], in experiment [6] and in experiment [7] was inactive.
